The supplement of paper PMC4466140

B1: unnamed (peptide)
chain: PPIPNAPLSPAPAVP

target: AgAbp1; assay: SPOT peptide array binding signal intensity (averaged, normalized) (arbitrary units (background-subtracted, floor 0; scale differs between SH3 domains)); higher = stronger binding of the SH3 domain to the peptide
In short: (§1)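 Detection of bound protein relied on anti-GST antibody, an HRP anti-mouse secondary and luminol, with imaging and quantification in Genespotter. The bound protein was GST-fused SH3 domains from four yeast species, incubated at 10 μg/ml overnight at 4°C in TBS-based blocking buffer on cellulose membranes carrying synthetic 15-mer peptides with cysteines replaced by serines. Binding signal is normalized, background-subtracted spot intensity averaged over replicates, in arbitrary units that differ between domains.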

Binder	SPOT peptide array binding signal intensity
B1	1

target: AgBbc1; assay: as above
In short: as §1

Binder	SPOT peptide array binding signal intensity
B1	≤ 0

target: AgBem1-D1; assay: as above
In short: as §1

Binder	SPOT peptide array binding signal intensity
B1	18.5

target: AgBzz1-D1; assay: as above
In short: as §1

Binder	SPOT peptide array binding signal intensity
B1	≤ 0

target: AgBzz1-D2; assay: as above
In short: as §1

Binder	SPOT peptide array binding signal intensity
B1	≤ 0

target: AgCyk3; assay: as above
In short: as §1

Binder	SPOT peptide array binding signal intensity
B1	≤ 0

target: AgFus1; assay: as above
In short: as §1

Binder	SPOT peptide array binding signal intensity
B1	2

target: AgHof1; assay: as above
In short: as §1

Binder	SPOT peptide array binding signal intensity
B1	1

target: AgHse1; assay: as above
In short: as §1

Binder	SPOT peptide array binding signal intensity
B1	2.5

target: AgLsb1; assay: as above
In short: as §1

Binder	SPOT peptide array binding signal intensity
B1	3

target: AgLsb4; assay: as above
In short: as §1

Binder	SPOT peptide array binding signal intensity
B1	9

target: AgMyo5; assay: as above
In short: as §1

Binder	SPOT peptide array binding signal intensity
B1	1300

target: AgNbp2; assay: as above
In short: as §1

Binder	SPOT peptide array binding signal intensity
B1	3.5

target: AgRvs167; assay: as above
In short: as §1

Binder	SPOT peptide array binding signal intensity
B1	0.167

target: AgSho1; assay: as above
In short: as §1

Binder	SPOT peptide array binding signal intensity
B1	≤ 0

target: AgSla1-D1-D2; assay: as above
In short: as §1

Binder	SPOT peptide array binding signal intensity
B1	1

target: AgSla1-D3; assay: as above
In short: as §1

Binder	SPOT peptide array binding signal intensity
B1	≤ 0

target: CaAbp1-D1; assay: as above
In short: as §1

Binder	SPOT peptide array binding signal intensity
B1	≤ 0

target: CaAbp1-D2; assay: as above
In short: as §1

Binder	SPOT peptide array binding signal intensity
B1	≤ 0

target: CaBbc1; assay: as above
In short: as §1

Binder	SPOT peptide array binding signal intensity
B1	2

target: CaBem1-D1; assay: as above
In short: as §1

Binder	SPOT peptide array binding signal intensity
B1	7

target: CaBzz1-D1; assay: as above
In short: as §1

Binder	SPOT peptide array binding signal intensity
B1	≤ 0

target: CaBzz1-D2; assay: as above
In short: as §1

Binder	SPOT peptide array binding signal intensity
B1	10.5

target: CaCyk3; assay: as above
In short: as §1

Binder	SPOT peptide array binding signal intensity
B1	≤ 0

target: CaFus1; assay: as above
In short: as §1

Binder	SPOT peptide array binding signal intensity
B1	59

target: CaHof1; assay: as above
In short: as §1

Binder	SPOT peptide array binding signal intensity
B1	≤ 0

target: CaHse1; assay: as above
In short: as §1

Binder	SPOT peptide array binding signal intensity
B1	0.5

target: CaLsb1; assay: as above
In short: as §1

Binder	SPOT peptide array binding signal intensity
B1	≤ 0

target: CaLsb4; assay: as above
In short: as §1

Binder	SPOT peptide array binding signal intensity
B1	≤ 0

target: CaMyo5; assay: as above
In short: as §1

Binder	SPOT peptide array binding signal intensity
B1	952

target: CaNbp2; assay: as above
In short: as §1

Binder	SPOT peptide array binding signal intensity
B1	15.5

target: CaRvs167; assay: as above
In short: as §1

Binder	SPOT peptide array binding signal intensity
B1	≤ 0

target: CaRvs167-3; assay: as above
In short: as §1

Binder	SPOT peptide array binding signal intensity
B1	2.5

target: CaSho1; assay: as above
In short: as §1

Binder	SPOT peptide array binding signal intensity
B1	9

target: CaSla1-D1-D2; assay: as above
In short: as §1

Binder	SPOT peptide array binding signal intensity
B1	≤ 0

target: CaSla1-D3; assay: as above
In short: as §1

Binder	SPOT peptide array binding signal intensity
B1	≤ 0

target: ScAbp1; assay: as above
In short: as §1

Binder	SPOT peptide array binding signal intensity
B1	0.5

target: ScBbc1; assay: as above
In short: as §1

Binder	SPOT peptide array binding signal intensity
B1	≤ 0

target: ScBem1-D1; assay: as above
In short: as §1

Binder	SPOT peptide array binding signal intensity
B1	≤ 0

target: ScBzz1-D1; assay: as above
In short: as §1

Binder	SPOT peptide array binding signal intensity
B1	4

target: ScBzz1-D2; assay: as above
In short: as §1

Binder	SPOT peptide array binding signal intensity
B1	7.5

target: ScCyk3; assay: as above
In short: as §1

Binder	SPOT peptide array binding signal intensity
B1	2.5

target: ScFus1; assay: as above
In short: as §1

Binder	SPOT peptide array binding signal intensity
B1	≤ 0

target: ScHof1; assay: as above
In short: as §1

Binder	SPOT peptide array binding signal intensity
B1	≤ 0

target: ScHse1; assay: as above
In short: as §1

Binder	SPOT peptide array binding signal intensity
B1	1.5

target: ScLsb1; assay: as above
In short: as §1

Binder	SPOT peptide array binding signal intensity
B1	2.5

target: ScLsb2; assay: as above
In short: as §1

Binder	SPOT peptide array binding signal intensity
B1	4.5

target: ScLsb3; assay: as above
In short: as §1

Binder	SPOT peptide array binding signal intensity
B1	≤ 0

target: ScLsb4; assay: as above
In short: as §1

Binder	SPOT peptide array binding signal intensity
B1	≤ 0

target: ScMyo3; assay: as above
In short: as §1

Binder	SPOT peptide array binding signal intensity
B1	2660

target: ScMyo5; assay: as above
In short: as §1

Binder	SPOT peptide array binding signal intensity
B1	1550

target: ScNbp2; assay: as above
In short: as §1

Binder	SPOT peptide array binding signal intensity
B1	7.5

target: ScPex13; assay: as above
In short: as §1

Binder	SPOT peptide array binding signal intensity
B1	7.63e-06

target: ScRvs167; assay: as above
In short: as §1

Binder	SPOT peptide array binding signal intensity
B1	≤ 0

target: ScSho1; assay: as above
In short: as §1

Binder	SPOT peptide array binding signal intensity
B1	≤ 0

target: ScSla1-D1-D2; assay: as above
In short: as §1

Binder	SPOT peptide array binding signal intensity
B1	≤ 0

target: ScSla1-D3; assay: as above
In short: as §1

Binder	SPOT peptide array binding signal intensity
B1	1.25

target: SpAbp1-D1; assay: as above
In short: as §1

Binder	SPOT peptide array binding signal intensity
B1	≤ 0

target: SpBbc1; assay: as above
In short: as §1

Binder	SPOT peptide array binding signal intensity
B1	0.5

target: SpBzz1-D1; assay: as above
In short: as §1

Binder	SPOT peptide array binding signal intensity
B1	≤ 0

target: SpBzz1-D2; assay: as above
In short: as §1

Binder	SPOT peptide array binding signal intensity
B1	0.5

target: SpCyk3; assay: as above
In short: as §1

Binder	SPOT peptide array binding signal intensity
B1	1

target: SpHof1; assay: as above
In short: as §1

Binder	SPOT peptide array binding signal intensity
B1	≤ 0

target: SpHof1-2; assay: as above
In short: as §1

Binder	SPOT peptide array binding signal intensity
B1	1

target: SpHof1-3; assay: as above
In short: as §1

Binder	SPOT peptide array binding signal intensity
B1	1

target: SpHse1; assay: as above
In short: as §1

Binder	SPOT peptide array binding signal intensity
B1	23

target: SpLsb1; assay: as above
In short: as §1

Binder	SPOT peptide array binding signal intensity
B1	≤ 0

target: SpLsb4; assay: as above
In short: as §1

Binder	SPOT peptide array binding signal intensity
B1	≤ 0

target: SpMyo1; assay: as above
In short: as §1

Binder	SPOT peptide array binding signal intensity
B1	946

target: SpNbp2; assay: as above
In short: as §1

Binder	SPOT peptide array binding signal intensity
B1	≤ 0

target: SpPex13; assay: as above
In short: as §1

Binder	SPOT peptide array binding signal intensity
B1	≤ 0

target: SpRvs167; assay: as above
In short: as §1

Binder	SPOT peptide array binding signal intensity
B1	≤ 0

target: SpSla1-D1-D2; assay: as above
In short: as §1

Binder	SPOT peptide array binding signal intensity
B1	≤ 0

target: SpSla1-D3; assay: as above
In short: as §1

Binder	SPOT peptide array binding signal intensity
B1	≤ 0
